Data from PubChem BioAssay (Tox21).
Records with an inconclusive call do not appear. A number with no mark means an inactive call. Activity calls are given as the source filed them. Unless noted, calls follow the shape of the dose curve; as a rule, active = well fitted cell-killing curve with a large enough effect in the repeat runs; inconclusive = weak or mixed curves, or effect the other way; inactive = flat fitted curve, though single readings scatter.

Test system: not listed separately
Assay: qHTS assay to identify small molecule that activate the aryl hydrocarbon receptor (AhR) signaling pathway - cell viability counter screen (AID 743086);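 also: HepG2 liver cells carrying the AhR DRE luciferase reporter; nearly all actives have a fitted effect of over 45% in size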
Conditions: HepG2-AhR-luc viability, CellTiter-Fluor, 24 h; series mostly up to 70.3 µM; viability change, negative = cytotoxic: at the top concentration
How it was run: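 HepG2-AhR-luc (HG2L7.5c1) cells, 4000/well, treated 24 h at 37 C with compound; viability measured as CellTiter-Fluor fluorescence after 30 min in the same wells as the luciferase read.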
% is scaled to controls: 0 for no effect and ±100 for the full control effect.

Compared with `Oc1ccc(Cl)c2c1CCC2`, `CC1(C)S[C@@H]2[C@H](NC(=O)[C@H](N)c3ccc(O)cc3)C(=O)N2[C@H]1C(=O)O` is lower in “viability change, negative = cytotoxic” value: 16.8% for the first, -0.879% for the second.

For `N[C@H](CO)C(=O)O`, the “viability change, negative = cytotoxic” value was 4.14%.

Target: Peroxisome proliferator-activated receptor gamma (Homo sapiens) (UniProt P37231)
Assay: qHTS assay to identify small molecule agonists of the peroxisome proliferator-activated receptor gamma (PPARg) signaling pathway (AID 743094; active = well fitted activation curve with a large enough effect in the signal ratio in the repeat runs, not every such curve was filed as active; the % refers to the signal ratio)
Conditions: HEK293H PPARg-UAS-bla, beta-lactamase FRET ratio, 17 h; series mostly up to 57 µM; activation: at the top concentration
How it was run: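 Compounds dissolved in DMSO were added to PPARg UAS-bla HEK293H cells for 17 h at 37C, and reporter expression was quantified by fluorescence intensity after 1 h with LiveBLAzer B/G FRET substrate.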

Chain of Peroxisome proliferator-activated receptor gamma (Homo sapiens) (P37231 whole entry, looked up): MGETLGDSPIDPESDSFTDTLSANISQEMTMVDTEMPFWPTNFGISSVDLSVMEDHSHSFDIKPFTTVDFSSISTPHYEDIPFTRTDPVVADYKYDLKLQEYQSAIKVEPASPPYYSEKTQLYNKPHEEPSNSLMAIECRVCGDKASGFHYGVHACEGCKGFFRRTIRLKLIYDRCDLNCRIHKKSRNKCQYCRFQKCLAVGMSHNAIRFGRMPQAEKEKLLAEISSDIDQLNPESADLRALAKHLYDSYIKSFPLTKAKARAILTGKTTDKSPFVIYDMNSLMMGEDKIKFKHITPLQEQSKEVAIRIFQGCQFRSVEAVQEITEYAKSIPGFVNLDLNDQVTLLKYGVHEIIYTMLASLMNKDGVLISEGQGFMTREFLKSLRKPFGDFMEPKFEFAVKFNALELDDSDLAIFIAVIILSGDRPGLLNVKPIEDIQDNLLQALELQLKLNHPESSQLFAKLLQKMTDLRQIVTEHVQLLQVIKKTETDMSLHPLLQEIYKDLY

For `Cc1cc(-c2ccc(N=Nc3ccc4c(S(=O)(=O)O)cc(S(=O)(=O)O)c(N)c4c3O)c(C)c2)ccc1N=Nc1ccc2c(S(=O)(=O)O)cc(S(=O)(=O)O)c(N)c2c1O`, the Potency was “inactive”.
With `CSCC[C@H](NC(=O)[C@H](Cc1ccc(OS(=O)(=O)O)cc1)NC(=O)[C@@H](N)CC(=O)O)C(=O)NCC(=O)N[C@@H](Cc1c[nH]c2ccccc12)C(=O)N[C@@H](CCSC)C(=O)N[C@@H](CC(=O)O)C(=O)N[C@@H](Cc1ccccc1)C(N)=O` the Potency was “inactive”.
With `NC(=O)CC[C@@H]1NC(=O)[C@H](Cc2ccccc2)NC(=O)[C@H](Cc2ccc(O)cc2)NC(=O)[C@@H](N)CSSC[C@@H](C(=O)N2CCC[C@H]2C(=O)N[C@@H](CCCN=C(N)N)C(=O)NCC(N)=O)NC(=O)[C@H](CC(N)=O)NC1=O` the Potency was “inactive”.
For `CC(C)C[C@H](NC(=O)[C@@H](COC(C)(C)C)NC(=O)[C@H](Cc1ccc(O)cc1)NC(=O)[C@H](CO)NC(=O)[C@H](Cc1c[nH]c2ccccc12)NC(=O)[C@H](Cc1cnc[nH]1)NC(=O)[C@@H]1CCC(=O)N1)C(=O)N[C@@H](CCCN=C(N)N)C(=O)N1CCC[C@H]1C(=O)NNC(N)=O`, the Potency was “inactive”.

Going from `O=C1c2ccccc2C(=O)C1c1ccc(F)cc1` to `NCc1cccc(C2CCN(C(=O)c3ccc(C#Cc4ccccc4F)o3)CC2)c1`, the “activation” value rises from -2.44% to 0.198%.

First: CC(=O)OCC(=O)[C@@]1(O)CC[C@H]2[C@@H]3C[C@H](C)C4=CC(=O)C=C[C@]4(C)[C@H]3[C@@H](O)C[C@@]21C
Second: C[C@@H]1C[C@H]2[C@@H]3C[C@H](F)C4=CC(=O)C=C[C@]4(C)[C@@]3(Cl)[C@@H](O)C[C@]2(C)[C@H]1C(=O)COC(=O)C(C)(C)C
The “activation” value of the first is lower: 3.04% for the first, 3.91% for the second.

Going from `N[C@H](C(=O)O)[C@@H]1CC(Cl)=NO1` to `N[C@H](CO)C(=O)O`, the “activation” value rises from -9.4% to 10.3%.

First: O=C1CCC(c2ccc(-n3ccnc3)cc2)=NN1
Second: CN(C)CCc1c[nH]c2ccc(Cn3cncn3)cc12
The “activation” value of the first is higher: 6.42% for the first, 0.247% for the second.

First: O=C1OC(=O)c2cc(-c3ccc4c(c3)C(=O)OC4=O)ccc21
Second: CC(=O)OCC1=C(C(=O)O)N2C(=O)[C@@H](NC(=O)Cc3ccccc3)[C@H]2SC1
The “activation” value of the first is higher: -0.0298% for the first, -0.311% for the second.

Compared with `FC(F)(F)COCC(F)(F)F`, `CCCCCCOC(=O)c1cccnc1` is higher in “activation” value: 0.226% for the first, 1.26% for the second.

Compared with `N[C@@H](Cc1ccc(O)c(O)c1)C(=O)O`, `Oc1ccc(Cl)c2c1CCC2` is lower in “activation” value: 4.36% for the first, 3.57% for the second.

Going from `NC(N)=NCCCCN=C(N)N` to `Cc1c(N)nc([C@H](CC(N)=O)NC[C@H](N)C(N)=O)nc1C(=O)N[C@H](C(=O)N[C@H](C)[C@@H](O)[C@H](C)C(=O)N[C@H](C(=O)NCCc1nc(-c2nc(C(=O)NCCCCN=C(N)N)cs2)cs1)[C@@H](C)O)[C@@H](O[C@@H]1O[C@@H](CO)[C@@H](O)[C@H](O)[C@@H]1O[C@H]1O[C@H](CO)[C@@H](O)[C@H](OC(N)=O)[C@@H]1O)c1cnc[nH]1`, the “activation” value falls from 3.75% to 0.461%.

Going from `CC[C@@H](C(=O)[C@@H](C)[C@@H](O)[C@H](C)CCc1ccc(C)c(O)c1C(=O)O)[C@H]1O[C@](CC)([C@H]2CC[C@](O)(CC)[C@H](C)O2)C[C@@H]1C` to `O=c1[nH]c(=O)n([C@H]2C[C@H](O)[C@@H](CO)O2)cc1/C=C/Br`, the “activation” value rises from -9.41% to 0.547%.

In the case of `CC(=O)Oc1cc(C(F)(F)F)ccc1C(=O)O`, the “activation” value is reported as -1.83% [at 26.2 µM].
